{"source": "PubChem BioAssay AID686978", "about": "(National Center for Advancing Translational Sciences (NCATS), 2013)", "note": "Hit rate of the full screen: of about 420,000 compounds, about 64,000 (15%) were called active. Another 27% or so got no clear call; they are omitted. The call rests on the fitted dose curve; in most records, active means well fitted inhibition curve with a large enough effect; inconclusive means small, poorly fitted or top-dose-only effect; inactive means flat fitted curve, though single readings scatter. Only a sample is shown. A call without a number means that no potency is given here. Potency means the concentration at half of the fitted maximal effect.", "data": [{"experiment": "qHTS for Inhibitors of human tyrosyl-DNA phosphodiesterase 1 (TDP1): qHTS in cells in absence of CPT; further: nearly all actives have a fitted effect of over 55% in size", "conditions": "DT40 Tdp1-/- hTDP1 cells, no CPT, ATP luminescence, 48 h; activity change, negative = growth inhibition: at 46.2 µM (top of the series)", "excerpt": "Human tyrosyl-DNA phosphodiesterase 1 (TDP1) is a novel repair gene, and we propose to use it as a new target for anticancer drug development. TDP1 is not an essential protein, but under treatment with topoisomerase I poison (camptothecin: CPT), TDP1 works as a critical factor for cell survival. To directly identify novel TDP1 inhibitors active in a cellular environment, we have knocked-out the Tdp1 gene in chicken DT40 cells (Tdp1-/-) and generated a complemented counterpart cells that contains a stable transfection of the human TDP1 gene (Tdp1-/-;hTDP1 cells). For the primary screen, Tdp1-/-;hTDP1 cells will be exposed to small molecules in the presence or absence of CPT, and their growth kinetics will be evaluated after 48 hours by measuring ATP activity. […] The hit compounds will then be evaluated in the presence or absence of CPT using Tdp1-/- cells. […] In tertiary assays, biochemical gel-based assays will be used to assess whether the hit compounds specifically target TDP1.\nTo this end, we have screened this cell line against the MLSMR in two primary screens. In one screen we add CPT and in the other we screen in the absence of CPT; this AID represents the screen where CPT was absent.\nNIH Chemical Genomics Center [NCGC]\nNIH Molecular Libraries Probe Centers Network [MLPCN]\nAssay Submitter (PI): Yves Pommier, NCI\nDT40-hTDP1 cells without 20 nM Camptothecin (add 20 microL of DMSO in 1 L of cell culture medium) were dispensed at 400 cells/5microL/well in tissue culture treated 1536-well white wall/solid bottom assay plates (Greiner Bio-One North America, NC, U.S.A.) using a Multidrop Combi 8 channel dispenser (Thermo Fisher, Waltham, MA, USA). 23 nL compounds and controls were transferred using the pin tool (Kalypsys, San Diego, CA, USA) to the assay plates. The assay plates were then incubated at 37 masculineC for a minimum 48 hr. Three microL of Cell Titer Glo solution was added to the plates and incubated at RT in dark for 30 min. Luminescence was read using ViewLux (Perkin Elmer) with 1 sec exposure slow speed, high gain and 2x binning.", "values": [{"smiles": "O=C(O)c1ccc(NC(=O)C2CCCCC2)cc1", "Potency": "inactive"}, {"smiles": "N#CC1=C(N)OC2=C(C(=O)CCC2)C1C1CC=CCC1", "note": "(stereo not given)", "Potency": "inactive"}, {"smiles": "CCOc1ccccc1NC(=O)Cn1c(=O)n(Cc2ccccc2)c(=O)c2c(C)c(C(=O)N(C)C)sc21", "Potency": "inactive"}, {"smiles": "Cc1ccc(S(=O)(=O)/N=S(\\C)C(C)C)cc1", "note": "(stereo not given)", "Potency": "inactive"}, {"smiles": "Cc1ccc2[nH]c3c(=O)n(CC(=O)NCCc4ccc(Cl)cc4)ncc3c2c1", "Potency": "inactive"}, {"smiles": "Cc1ccsc1C(=O)OCC(=O)Nc1cccc(F)c1", "Potency": "inactive"}, {"smiles": "CCCS(=O)(=O)c1ncc(Cl)c(C(=O)Nc2scc(-c3ccccc3)c2C(=O)OCC)n1", "Potency": "3.66 µM (active)"}, {"smiles": "COc1ccc(/C=N/Nc2nc3ccccc3c(=O)[nH]2)cc1", "Potency": "inactive"}, {"smiles": "CC(=O)N1CCN(Cc2cc(=O)oc3cc(C)ccc23)CC1", "Potency": "inactive"}, {"smiles": "CC(C)CC1(C(=O)NCc2ccccn2)C=CCN1C(=O)c1ccccc1", "note": "(stereo not given)", "Potency": "inactive"}, {"smiles": "CC(=O)N1c2ccc(S(=O)(=O)N3CCCC(C(=O)Nc4cccc(Cl)c4)C3)cc2CC1C", "note": "(stereo not given)", "Potency": "20.6 µM (active)"}, {"smiles": "COc1cc(NS(=O)(=O)c2ccc3c(c2)OCC(C(=O)N2CCCC2)O3)cc(OC)c1", "note": "(stereo not given)", "Potency": "20.6 µM (active)"}, {"smiles": "O=c1c2ccccc2ncn1/N=C/c1ccccc1", "Potency": "inactive"}, {"smiles": "COc1ccc(C2C(C#N)=C(/N=C/N3CCOCC3)OC3=C2C(=O)CC(C)(C)C3)cc1OC", "note": "(stereo not given)", "Potency": "inactive"}, {"smiles": "COc1ccc(C(=O)NCC(c2ccc(N(C)C)cc2)N2CCc3ccccc32)c(OC)c1", "note": "(stereo not given)", "Potency": "20.6 µM (active)"}, {"smiles": "CC(=O)c1ccc(NC(=O)C2CCCN2S(=O)(=O)c2cccs2)cc1", "note": "(stereo not given)", "Potency": "inactive"}, {"smiles": "CC(=O)N1CCN(CC(=O)Nc2ccc(SC(F)F)cc2)CC1", "Potency": "inactive"}, {"smiles": "Cc1ccc(C(=O)OCC(=O)NC(=O)Cc2ccccc2)c(O)c1", "Potency": "inactive"}, {"smiles": "O=S(=O)(c1cccc(-c2cn3ccccc3n2)c1)N1CCCC1", "Potency": "inactive"}, {"smiles": "Cc1ccsc1/C=N/NC(=O)Cc1cc(=O)[nH][nH]1", "Potency": "inactive"}, {"smiles": "O=C(CCN1CCN(c2ccccc2)CC1)NNC(=S)Nc1ccccc1", "Potency": "inactive"}, {"smiles": "CCOc1ccc(CCNC(=O)COC(=O)C2CCN(c3ccc(C(F)(F)F)cn3)CC2)cc1OCC", "Potency": "inactive"}, {"smiles": "NC(=O)Cn1c(=O)oc2ccccc21", "Potency": "inactive"}, {"smiles": "COC(=O)C(=Nc1ccccc1)/C(C(=O)C(=O)N(C)c1ccccc1)=C(\\O)c1ccc(Cl)cc1", "Potency": "inactive"}, {"smiles": "CCOC(=O)/C(=C\\c1ccc([N+](=O)[O-])cc1)C(=O)c1cc(C(C)=O)c(Nc2ccccc2)s1", "Potency": "0.731 µM (active)"}, {"smiles": "O=C(Nc1ccccc1C(F)(F)F)c1nc(S(=O)(=O)Cc2ccccc2F)ncc1Cl", "Potency": "0.708 µM (active)"}, {"smiles": "O=C(NC1CCN(Cc2ccccc2)CC1)c1ccc(Oc2cc(Cl)cc(Cl)c2)o1", "Potency": "18.4 µM (active)"}, {"smiles": "Nc1nc(Sc2ncccc2[N+](=O)[O-])n[nH]1", "Potency": "inactive"}, {"smiles": "Cc1ccc(C(=O)NCC2CCCO2)o1", "note": "(stereo not given)", "Potency": "inactive"}, {"smiles": "Cn1c(=O)c(=O)n(C)c2cc(S(=O)(=O)NCCc3ccccc3)ccc21", "Potency": "inactive"}]}]}
